These results are taken from PubChem BioAssay.

The source made the active and inactive calls. The rule behind the calls is not given here.

This assay concerns Aerobactin synthetase IucA (Klebsiella pneumoniae, hypervirulent). Briefly: biochemical IucA inhibition screen of LOPAC library by absorbance (AID 1346212).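 Note: 100% = no compound wells and 0% = no enzyme wells.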 The following applies: IucA enzyme assay, absorbance (OD) readout; hits give low values;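 tested at 8 µM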.
Take `O=C(O)[C@@H]1C[C@H](C(=O)O)N1`: the remaining activity (commonly the signal under treatment as a percentage of the control signal) is 109% (inactive).

For `O=C(Nc1ccccc1)c1cc([N+](=O)[O-])ccc1Cl`, the remaining activity is 115% (inactive).

As to `COCCCC/C(=N\OCCN)c1ccc(C(F)(F)F)cc1`, the remaining activity was 100% (inactive).

On to `Clc1ccc(Cn2c(CN3CCCC3)nc3ccccc32)cc1`, for which the remaining activity was 115% (inactive).

On to `Cc1ccc2c(c1)C(N1CCN(C)CC1)=Nc1cccnc1N2`, for which the remaining activity was 126% (inactive).

`COc1cc(C(=O)OCCCN2CCCN(CCCOC(=O)c3cc(OC)c(OC)c(OC)c3)CC2)cc(OC)c1OC`: the remaining activity was 116% (inactive).

On to `C=C1C(=O)O[C@@H]2[C@H]3O[C@]3(C)CC/C=C(\C)CC[C@@H]12`, for which the remaining activity is 119% (inactive).

As to `NCCC1CCCC(CCN)N1` (stereo not given), the remaining activity is 115% (inactive).

With `C[C@H]1C[C@H]2[C@@H]3CCC4=CC(=O)C=C[C@]4(C)[C@@]3(Cl)[C@@H](O)C[C@]2(C)[C@@]1(O)C(=O)CO`, the remaining activity is 107% (inactive).

Take `CCCCCCC(=O)OC1CC(C)(C)NC(C)(C)C1`: the remaining activity is 109% (inactive).

`CC(C)C(=O)c1c(C(C)C)nn2ccccc12`: the remaining activity is 125% (inactive).

Take `Nc1ccc(-c2ccc3ccccc3n2)cc1`: the remaining activity is 107% (inactive).

As to `OCc1cc(C(O)CNCCCCCCOCCCCc2ccccc2)ccc1O` (stereo not given), the remaining activity is 122% (inactive).

On to `CN1[C@@H]2CC[C@H]1CC(OC(=O)C(CO)c1ccccc1)C2` (stereo not given in full), for which the remaining activity is 95% (inactive).

In the case of `Cc1ccc(S(=O)(=O)N[C@@H](Cc2ccccc2)C(=O)CCl)cc1`, the remaining activity was 107% (inactive).

Consider `CCn1ccnc1CC1COc2ccccc2O1` (stereo not given), for which the remaining activity is 112% (inactive).

With `C[C@]12CC[C@@H]3c4ccc(O)cc4CC[C@H]3[C@@H]1CCC2=O`, the remaining activity was 103% (inactive).

With `Cc1nc(N=Nc2ccc(C(=O)O)cc2)c(COP(=O)(O)O)c(C=O)c1O`, the remaining activity was 110% (inactive).

For the compound `CCCCCCCCCCC/C=C\C(C)(C)/C=C\CCCC(=O)O`, the remaining activity is 86.5% (inactive).

Consider `NC(N)=NCCC[C@H](N)C(=O)O`, for which the remaining activity is 111% (inactive).

Consider `CC(C)(C)NC(=O)[C@H]1CC[C@H]2[C@@H]3CC[C@H]4NC(=O)C=C[C@]4(C)[C@H]3CC[C@]12C`, for which the remaining activity was 119% (inactive).

For `N[C@@H](CS(=O)O)C(=O)O`, the remaining activity is 115% (inactive).

Take `[Li+]`: the remaining activity is 102% (inactive).

For the compound `CO/N=C(\C(=O)N[C@@H]1C(=O)N2C(C(=O)O)=C(CSc3nc(=O)c(=O)[nH]n3C)CS[C@H]12)c1csc(N)n1`, the remaining activity was 117% (inactive).

`NC(N)=NC(=O)Cc1c(Cl)cccc1Cl`: the remaining activity is 119% (inactive).

With `Cc1cccc(C)c1OCC(C)N` (stereo not given), the remaining activity was 113% (inactive).

In the case of `O=c1c(O)c(-c2cc(O)c(O)c(O)c2)oc2cc(O)cc(O)c12`, the remaining activity is 115% (inactive).

As for `Cc1cc(Cn2cnc3c2C[C@@H](C(=O)O)N(C(=O)C(c2ccccc2)c2ccccc2)C3)ccc1N`, the remaining activity is 112% (inactive).

Regarding `CC(C)CN(C)c1nc(N)c(C(=O)N=C(N)N)nc1Cl`, the remaining activity was 114% (inactive).

Consider `NC(=O)c1ccc2[nH]ccc2c1`, for which the remaining activity is 89.8% (inactive).

`N[C@@H](Cc1c[nH]c2ccc(O)cc12)C(=O)O`: the remaining activity was 99.1% (inactive).

Turning to `CN(C)S(=O)(=O)c1ccc2c(c1)/C(=C/c1cc3c([nH]1)CCCC3)C(=O)N2`, the remaining activity is 121% (inactive).

Take `CN1[C@@H]2CC(OC(=O)[C@H](CO)c3ccccc3)C[C@H]1[C@@H]1O[C@@H]12` (stereo not given in full): the remaining activity was 105% (inactive).

Consider `C#C[C@]1(O)CC[C@H]2[C@@H]3CCC4=Cc5oncc5C[C@]4(C)[C@H]3CC[C@@]21C`, for which the remaining activity is 101% (inactive).

With `O=C1CCC(c2ccc(-n3ccnc3)cc2)=NN1`, the remaining activity was 111% (inactive).

Take `Oc1ccc(-c2nc(-c3ccc(F)cc3)c(-c3ccncc3)[nH]2)cc1`: the remaining activity is 119% (inactive).

For `OC1(c2ccc(Cl)cc2)CCN(Cc2c[nH]c3ccccc23)CC1`, the remaining activity was 112% (inactive).

Take `Nc1cc(Cl)c(NC2=NCCN2)c(Cl)c1`: the remaining activity was 118% (inactive).

Consider `C#C[C@]1(O)CC[C@H]2[C@@H]3CCC4=Cc5nc6nc7ccccc7n6cc5C[C@]4(C)[C@H]3CC[C@@]21C`, for which the remaining activity was 123% (inactive).

Take `COc1cc(=O)n(C)c2c(OCC(O)C(C)(C)O)cccc12` (stereo not given): the remaining activity was 108% (inactive).
